# Assay results published in PubChem BioAssay AID602360 (National Center for Advancing Translational Sciences (NCATS), 2012).
# Records with an inconclusive call do not appear. Calls of active or inactive are those of the source. Calls come from the whole dose curve; as a rule, active = well fitted curve in the direction sought with a large enough effect; inconclusive = small, poorly fitted or top-dose-only effect, or another doubt; inactive = no such curve, though single readings can be large or run the other way.
# Target: Holo-[acyl-carrier-protein] synthase (Bacillus subtilis (strain 168)) (UniProt P96618)
# Assay: qHTS Assay for Inhibitors of Bacillus subtilis AcpS phosphopantetheinyl transferase (PPTase): SAR
# Conditions: purified B. subtilis AcpS enzyme; Potency: PPTase activity; series mostly up to 57.1 µM; activity change, negative = inhibition: at the top concentration
# Description: The covalent attachment of a phosphopantetheinyl (4'-PP) arm to a variety of synthases and other proteins is a key posttranslational protein modification. The 4'-PP is installed on the proteins post-translationally from coenzyme A (CoA) on a conserved serine residue by action of phosphopantetheinyl transferase (PPTase) enzymes. Phosphopantetheinylation is essential for synthase activity, and removal of the PPTase gene precludes natural product synthesis in microorganisms, or in the case of fatty acid biosynthesis, renders the organism unviable. PPTase enzymes belong to a distinct structural superfamily. Within bacteria, these enzymes are grouped into two classes based upon primary structure, the AcpS-Type and Sfp-Type PPTases.
# Sfp-type PPTases, corresponding to an activator of surfactin production in Bacillus subtilis, are responsible for modifying type I polyketide and nonribosomal peptide synthases of prokaryotes. Sfp-type PPTases are responsible for the activation of a variety of pathogen-associated virulence factors. Among these compounds are toxins such as mycolactone from Mycobacterium ulcerans, siderophores such as vibriobactin from Vibrio cholerae or mycobactin from Mycobacterium tuberculosis, as well as the mycolic acids which form the waxy cell wall of Mycobacteria. The biosyntheses of these natural products are considered attractive targets for drug design.
# In search of small molecule Sfp-PPTase inhibitors, a fluorescence quenching assay was developed for detection of Bacillus subtilis Sfp-PPTase enzymatic activity in a miniaturized high-throughput format. The consensus ybbr acceptor peptide […] was N-terminally labeled with Black Hole Quencher-2 (BHQ-2) and used in combination with rhodamine-labeled coenzyme A as a co-substrate.
# This project seeks to identify Sfp-PPTase inhibitors. This assay sought to determine the activity of these compounds with holo-acyl carrier protein synthase (AcpS) from E. coli, the canonical representative of the AcpS-PPTase subgrouping (vide supra). The evaluation utilized the qHTS assay format, with the only change being direct substitution of the enzyme.
# NIH Chemical Genomics Center [NCGC]
# NIH Molecular Libraries Probe Centers Network [MLPCN]
# Assay Submitter (PI): Michale Burkart, University of California, San Diego
# The assay was performed in a buffer consisting of 50mM HEPES-Na pH 7.6, 10mM MgCl2, 0.01% Nonidet P-40, and 0.01% BSA. Reagents (3 uL) were dispensed into a 1536-well black solid bottom plate (100 nM AcpS PPTase incolumns 1, 2, 5 through 48; buffer sans enzyme in columns 3 &4). DMSO solution of test articles (23 nL) were transferred via Kalypsys pintool equipped with 1,536-pin array. Following a room temperature incubation (15 min), enzyme reactions were initiated by the addition of substrate (1 uL , final concentration in the plte for rhodamine-CoA and BHQ-2-YbbR 5 uM and 12.5 uM, respectively). The plate was then centrifuged (15 s, 1000 rpm), and the fluorescence intensity recorded on a ViewLux High-throughput CCD imager (Perkin-Elmer, 525 nm excitation and 598 nm emission). The plate was then incubated at room temperature (30 min), after which a second read on the ViewLux was recorded. The fluorescence intensity difference over the 30-minute period was used to calculate the respective reaction rate for each well.
Structure (SMILES),"activity change, negative = inhibition",Potency
Cc1ccnc(NC(=S)N[C@@H]2CCN(c3cccc(C(F)(F)F)c3)C2)c1,-1.64% (inactive),
COc1cccc(NC(=S)N2CCN(c3cc(Cl)cc(Cl)c3)CC2)n1,8.03% (inactive),
CC(Cc1ccccc1)C(=O)Nc1ccc(Cl)cc1C(=O)O (configuration not stated),-11.5% (inactive),
Cc1ccnc(NC(=S)N2CCN(c3cc(C(F)(F)F)cc(C(F)(F)F)c3)CC2)c1,,4.57 µM (active)
FC(F)(F)c1cc(N2CCN(C(=S)Nc3cc(Cl)ccn3)CC2)cc(C(F)(F)F)c1,10.1% (inactive),
CSC(Cc1ccc(Cl)cc1)C(=O)Nc1ccc(Cl)cc1C(=O)O (configuration not stated),1.84% (inactive),
Cc1nc(CN(C)c2ncnc3ccc(-c4ccc5[nH]ncc5c4)cc23)cs1,55.2% (inactive),
Cc1ccnc(N=C(N)N2CCN(c3cccc(C(F)(F)F)c3)CC2)c1,15.1% (inactive),
Cc1cc(C)nc(NC(=S)N2CCN(c3ncccc3C#N)CC2)c1,-7.03% (inactive),
Cc1ccnc(NC(=S)N2CCCc3ccc(C(F)(F)F)cc32)c1,1.85% (inactive),
Cc1ccnc(NC(=S)Nc2cccc(C(F)(F)F)c2)c1,-5.9% (inactive),
Cc1cc(C)nc(NC(=S)N2CCN(c3ccc([N+](=O)[O-])cc3Cl)CC2)c1,,6.46 µM (active)
